From PubChem BioAssay (Tox21)
Several values for one entry are separate records, joined by “and”; a condition that tells them apart may be missing. Equal values may be shown once. Records with an inconclusive call do not appear. Entries that show only a call come without a potency. Activity calls are given as the source filed them. Calls follow the shape of the full dose curve.
Potency is read from the fitted curve at half-maximal effect.

These molecules were tested against Thyrotropin receptor (Homo sapiens) (UniProt P16473) (assay: qHTS assay to identify small molecule antagonists of the thyroid stimulating hormone receptor (TSHR) signaling pathway (AID 1259385; also: nearly all actives have a fitted effect of over 20% in size)). Settings: TSHR-HEK293 cAMP HTRF, TSH-stimulated antagonist mode; series mostly up to 92.4 µM.
Thyrotropin receptor (Homo sapiens), sequence (P16473 whole entry, looked up): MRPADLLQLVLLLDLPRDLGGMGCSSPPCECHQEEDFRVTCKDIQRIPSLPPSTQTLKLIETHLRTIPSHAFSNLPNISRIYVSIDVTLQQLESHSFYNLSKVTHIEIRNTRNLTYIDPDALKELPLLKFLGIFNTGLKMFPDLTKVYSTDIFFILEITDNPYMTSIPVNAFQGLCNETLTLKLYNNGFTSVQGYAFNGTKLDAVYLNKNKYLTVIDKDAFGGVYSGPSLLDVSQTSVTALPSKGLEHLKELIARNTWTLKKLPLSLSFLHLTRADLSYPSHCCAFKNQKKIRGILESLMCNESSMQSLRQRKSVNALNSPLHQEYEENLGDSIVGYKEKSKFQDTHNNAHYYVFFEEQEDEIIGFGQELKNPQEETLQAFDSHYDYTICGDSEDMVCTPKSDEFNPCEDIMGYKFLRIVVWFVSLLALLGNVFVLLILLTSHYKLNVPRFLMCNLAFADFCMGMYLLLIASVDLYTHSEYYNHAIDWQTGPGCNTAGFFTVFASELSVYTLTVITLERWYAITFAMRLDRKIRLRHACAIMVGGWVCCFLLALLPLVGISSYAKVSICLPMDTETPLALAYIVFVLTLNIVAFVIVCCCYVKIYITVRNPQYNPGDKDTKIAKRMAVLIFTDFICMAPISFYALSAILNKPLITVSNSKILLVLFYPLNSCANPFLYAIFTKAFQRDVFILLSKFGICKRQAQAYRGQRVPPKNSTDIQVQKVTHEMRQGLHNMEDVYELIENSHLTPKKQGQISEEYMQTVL
Text: U.S. Tox21 Program National Center for Advancing Translational Sciences [NCATS] NIH Chemical Genomics Center [NCGC] U.S. Environmental Protection Agency [EPA] National Institutes of Environmental Health Sciences [NIEHS] National Toxicology Program [NTP] U.S. Food and Drug Administration [FDA] Tox21 Assay Overview: TSHR is the receptor for thyrotropin (thyroid stimulating hormone or TSH), a member of the glycoprotein hormone family. TSH is released by the anterior pituitary gland and is the main regulator of thyroid gland growth and development. Upon binding circulating thyrotropin, a G-protein signal cascade activates adenylyl cyclase and […] cAMP concentration is increased. cAMP is a key second messenger involved extensively in cellular signal transduction pathways associated with the majority of G-protein coupled receptors (GPCRs). The activation of these GPCRs by neurotransmitters, lipids, nucleotides, peptides and hormones results in the activation or the inhibition of plasma membrane-bound adenylate cyclase through heterotrimeric G-proteins. A cell-based TSHR assay can be used to screen chemical compounds that modulate TSHR either in agonist or antagonist mode.
Tox21 Assay Protocol Summary: TSHR-Hek293 cells were dispensed at 800 cells/4uL/well in 1536-well white plates using a Multidrop dispenser. After the assay plates were incubated at a 37C/5% CO2 incubator for 18 hrs, 23 nL of compounds dissolved in DMSO, positive controls or DMSO only was transferred to the assay plate by a pin tool, followed by 1 ul medium containing Ro20-1724. For the antagonist mode screening, 1 uL of TSH was added on the top of the cell/compound mixtures to achieve a final agonist concentration of 1.5 ng/mL. After 30 min of incubation at room temperature, 2.5 ul/well of cAMP-d2 and 2.5 ul/well of anti-cAMP-cryptate were added respectively into the assay plates using a Flying Reagent Dispenser. The plates were incubated at room temperature for 1 hr. The fluorescence intensity in the plates was measured using an Envision plate reader. Each test compound was measured at 15 concentrations and in triplicates.
`Oc1ccc(I)cc1` was tested, and the Potency was “inactive”. `Oc1cc(Cl)c(Cl)c(Cl)c1` was tested, and the Potency was “inactive”. `ClC1=C(Cl)C2(Cl)C3C(Cl)C=CC3C1(Cl)C2(Cl)Cl` (stereo not given) was tested, and the Potency was “inactive”. For `Nc1ccc([N+](=O)[O-])cc1Cl`, the Potency was “inactive”. With `Nc1ccc(Sc2ccc(N)cc2)cc1` the Potency was “inactive”. In the case of `ClCc1ccc(Cl)cc1Cl`, the Potency is reported as “inactive”. For `COc1ccc(OC)c(CC(C)N)c1` (stereo not given), the Potency was “inactive”. For `Oc1c(Cl)c(Cl)cc(Cl)c1Cl`, the Potency was “inactive”. In the case of `O=[N+]([O-])c1ccc(Oc2ccc(C(F)(F)F)cc2[N+](=O)[O-])cc1`, the Potency is reported as “inactive”. `Clc1ccc(CCC(Cn2ccnc2)Sc2c(Cl)cccc2Cl)cc1` (stereo not given) was tested, and the Potency was “inactive”. With `O=[N+]([O-])c1cc([N+](=O)[O-])c2ccccc2c1` the Potency was “inactive”. For `C[CH2][Hg][N]1C(=O)C2C(C1=O)C1(Cl)C(Cl)=C(Cl)C2(Cl)C1(Cl)Cl` (stereo not given), the Potency was 14.6 µM (active). With `Cc1cc(C(C)(C)c2cc(C)c(O)c(C)c2)cc(C)c1O` the Potency was “inactive”. In the case of `N#C/C=C/C#N`, the Potency is reported as “inactive”. With `CC1(C)C(/C=C(\Cl)C(F)(F)F)C1C(=O)OC(C#N)c1cccc(Oc2ccccc2)c1` (stereo not given) the Potency was “inactive”. With `ClC(Cl)=C(c1ccc(Cl)cc1)c1ccc(Cl)cc1` the Potency was 28 µM (active). For `COCC(=O)N(c1c(C)cccc1C)[C@H](C)C(=O)OC`, the Potency was “inactive”. With `c1ccc2c(c1)[nH]c1cnccc12` the Potency was “inactive”. In the case of `O=C(O)C1C2CCC(O2)C1C(=O)O` (stereo not given), the Potency is reported as “inactive”. In the case of `COc1cc(C=O)cc2c1[C@H](COC(N)=O)[C@]1(OC(C)=O)ON2C[C@H]2[C@@H]1N2C(C)=O`, the Potency is reported as “inactive”. `CSCCCN=C=S` was tested, and the Potency was “inactive”. For `C=CC(=O)N(C)C`, the Potency was “inactive”. With `BrCBr` the Potency was “inactive”. For `Cc1c(Cl)c(=O)oc2cc(OP(=O)(OCCCl)OCCCl)ccc12`, the Potency was “inactive”. For `CC[C@H](C)[C@H]1O[C@]2(C=C[C@@H]1C)C[C@@H]1C[C@@H](C/C=C(\C)[C@@H](O[C@H]3C[C@H](OC)[C@@H](O[C@H]4C[C@H](OC)[C@@H](O)[C@H](C)O4)[C@H](C)O3)[C@@H](C)/C=C/C=C3\CO[C@@H]4[C@H](O)C(C)=C[C@@H](C(=O)O1)[C@]34O)O2`, the Potency was “inactive”. For `CCOC(=O)OC1=C(c2cc(C)ccc2C)C(=O)NC12CCC(OC)CC2` (stereo not given), the Potency was “inactive”. With `Clc1ccc(-c2ccccc2)cc1` the Potency was “inactive”. `CCC(C)c1cc([N+](=O)[O-])cc([N+](=O)[O-])c1OC(=O)C=C(C)C` (stereo not given) was tested, and the Potency was “inactive”. For `CCOP(=S)(OCC)SCS(=O)(=O)C(C)(C)C`, the Potency was “inactive”. In the case of `CCN`, the Potency is reported as “inactive”. For `CN(C)C1CSSSC1`, the Potency was “inactive”. For `Clc1ccc(CO/N=C(\Cn2ccnc2)c2ccc(Cl)cc2Cl)c(Cl)c1`, the Potency was 26.6 µM (active). `O=C(CCCN1CCC2(CC1)C(=O)NCN2c1ccccc1)c1ccc(F)cc1` was tested, and the Potency was “inactive”. For `CC(C)CCCCCOC(=O)c1ccccc1C(=O)OCCCCCC(C)C`, the Potency was “inactive”. With `O=C/C(Cl)=C(/Cl)C(=O)O` the Potency was “inactive”. `NNC(=O)c1ccccc1` was tested, and the Potency was “inactive”. In the case of `Clc1ccc(C(c2ccc(Cl)cc2)C(Cl)(Cl)Cl)cc1`, the Potency is reported as 30.9 µM (active) and 54.5 µM (active). `CC1(C)[C@H](C(=O)O[C@H](C#N)c2cccc(Oc3ccccc3)c2)[C@@H]1/C=C(\Cl)C(F)(F)F` was tested, and the Potency was “inactive”. For `c1ccc2cc3c(cc2c1)-c1cccc2cccc-3c12`, the Potency was “inactive”. For `BrCC(Br)c1ccccc1` (stereo not given), the Potency was “inactive”.
